Inhibition data for five molecules are collected here from PubChem BioAssay AID651739 (Broad Institute, 2012).

Each structure is given as a SMILES string. Among all 5,600 compounds or so, about 4,100 (73%) were called active. Another 4% or so got no clear call; they are omitted.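 The calls were made as follows: active = mean replicate inhibition above about 95% and at least 55% of replicates individually reaching it (limit read from the data); inconclusive = only one of the two criteria is met; inactive = neither criterion is met.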 So high a share suggests a set chosen from earlier hits. Not all results are given here.

The nature of this experiment: blockers of Trypanosoma cruzi growth in host cells – cell-based, NIH3T3 host, beta-gal parasite, luminescence, cherry-pick, confirmation (AID 651739). The settings on record: T. cruzi beta-gal in NIH3T3, GalScreen luminescence, 90 h; at 8.35 µM; hits give high values.
Take `COc1ccc(C#Cc2ccc([C@H]3[C@H](CO)N4CCCCN(C(=O)Cc5ccccc5)C[C@@H]34)cc2)cc1`: the inhibition (as a rule, the change of the read-out against control, counted positive when it falls) is 95.6% (active).
For `COc1ccc(-c2ccc([C@H]3[C@H](CO)N4CCCCN(C(=O)Cc5ccncc5)C[C@@H]34)cc2)cc1` the value was 89.1% (inactive); for `C/C=C/c1ccc([C@H]2[C@H](CO)N3CCCCN(C(=O)Cc4ccncc4)C[C@@H]23)cc1`, 99.2% (active); for `O=C(Cc1ccccn1)N1CCCCN2[C@@H](CO)[C@@H](c3ccc(C#Cc4ccccc4)cc3)[C@@H]2C1`, 112% (active).
For the molecule `O=C(Cc1cccnc1)N1CCCCN2[C@@H](CO)[C@H](c3ccc(C#CC4CCCC4)cc3)[C@@H]2C1`, the inhibition is 103% (active).
